We go through 27 compounds from PubChem BioAssay (Tox21).

SMILES strings stand for the structures. Inconclusive results are not listed. Active and inactive are the calls of the source. Unless noted, the call rests on the fitted dose curve; in most records, active means well fitted cell-killing curve with a large enough effect in the repeat runs; inconclusive means weak or mixed curves; inactive means no such curve, though single readings can be large or run the other way.
On the % scale 0 is the no-effect control and ±100 the full control effect.

Sequence of Androgen receptor (Homo sapiens) (P10275 whole entry, looked up): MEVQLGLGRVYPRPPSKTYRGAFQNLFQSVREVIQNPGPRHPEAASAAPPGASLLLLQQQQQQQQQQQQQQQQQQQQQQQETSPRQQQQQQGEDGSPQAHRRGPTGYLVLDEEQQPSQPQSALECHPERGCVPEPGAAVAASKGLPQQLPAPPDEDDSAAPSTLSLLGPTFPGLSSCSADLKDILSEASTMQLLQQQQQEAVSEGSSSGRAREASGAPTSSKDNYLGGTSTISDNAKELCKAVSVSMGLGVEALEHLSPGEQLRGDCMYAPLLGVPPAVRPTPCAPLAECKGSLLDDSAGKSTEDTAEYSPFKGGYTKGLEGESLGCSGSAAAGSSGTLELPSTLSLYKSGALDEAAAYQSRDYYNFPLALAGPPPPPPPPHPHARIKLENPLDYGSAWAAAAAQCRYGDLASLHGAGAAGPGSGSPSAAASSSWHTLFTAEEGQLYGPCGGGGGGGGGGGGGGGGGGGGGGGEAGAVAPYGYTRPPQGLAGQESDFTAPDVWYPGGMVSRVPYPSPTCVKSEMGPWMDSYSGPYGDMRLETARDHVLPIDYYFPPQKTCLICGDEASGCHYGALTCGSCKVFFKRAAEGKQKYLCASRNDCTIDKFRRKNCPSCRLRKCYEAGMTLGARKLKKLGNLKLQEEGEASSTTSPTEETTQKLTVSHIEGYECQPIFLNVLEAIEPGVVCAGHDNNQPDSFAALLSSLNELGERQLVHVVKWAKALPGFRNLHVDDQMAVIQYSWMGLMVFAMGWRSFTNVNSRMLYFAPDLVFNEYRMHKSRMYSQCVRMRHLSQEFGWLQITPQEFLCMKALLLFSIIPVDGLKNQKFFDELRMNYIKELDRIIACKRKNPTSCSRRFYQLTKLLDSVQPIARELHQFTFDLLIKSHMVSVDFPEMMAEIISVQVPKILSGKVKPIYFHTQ

Tested on in one experiment: not listed separately
Description: qHTS assay to identify small molecule antagonists of the androgen receptor (AR) signaling pathway - cell viability counter screen (AID 743033; further: nearly all actives have a fitted effect of over 45% in size; further: potency means the concentration at half of the fitted maximal effect). The note with it: AR-bla HEK293 viability, CellTiter-Glo luminescence, 16 h; series mostly up to 58.5 µM; activity change, negative = cytotoxicity: at the top concentration.
For `CC(C)(C)C(O)C(Oc1ccc(Cl)cc1)n1cncn1` (stereo not given), the “activity change, negative = cytotoxicity” value was -16.8% (inactive).
The same measure, in the same setting: under `CC(C)(CCl)C(=O)Cl` stands -24.3% (inactive).
Take `CN1C(=O)C(O)N=C(c2ccccc2)c2cc(Cl)ccc21` (stereo not given): the Potency entry was “inactive”.
As for `C=CC[C@]1(O)CC[C@H]2[C@@H]3CCC4=CC(=O)CCC4=C3C=C[C@@]21C`, the “activity change, negative = cytotoxicity” value is -21.2% (inactive).
Still for that read-out and setting: to `CC(=O)c1cc2c(cc1C)C(C)(C)C(C)CC2(C)C` (stereo not given) belongs -7.57% (inactive); to `ClP(Cl)(Cl)(Cl)Cl`, -6.69% [at 78.9 µM] (inactive).
Consider `N#CCC#N`, for which the “activity change, negative = cytotoxicity” value was -1.48% (inactive).
Consider `NC(=O)C(Cl)(Cl)Cl`, for which the “activity change, negative = cytotoxicity” value is 0.682% [at 78.9 µM] (inactive).
Same read-out and setting: to `CCCN(CC1CC1)c1c([N+](=O)[O-])cc(C(F)(F)F)cc1[N+](=O)[O-]` belongs -2.61% (inactive).
Take `CO/N=C(/C(=O)OC)c1ccccc1COc1ccccc1C`: the Potency is 6.92 µM (active).
The same measure, in the same setting: under `CCCCC(O)(Cn1cncn1)c1ccc(Cl)cc1Cl` (stereo not given) stands 48.9 µM (active); under `O=C(CCl)c1ccc(Cl)cc1Cl`, “inactive”.
Consider `O=C1c2ccccc2C(=O)C1C(=O)C(c1ccccc1)c1ccccc1`, for which the “activity change, negative = cytotoxicity” value is -0.441% (inactive).
In the case of `O=C(CBr)c1ccccc1`, the “activity change, negative = cytotoxicity” value was -3.6% [at 78.9 µM] (inactive).
Still for that read-out and setting: to `O=C1NCN(c2ccccc2)C12CCN(CCCOc1ccc(F)cc1)CC2` belongs -2.74% (inactive).
Consider `CO/C=C(/C(=O)OC)c1ccccc1COc1cccc(C(F)(F)F)n1`, for which the Potency was 3.46 µM (active).
The same measure, in the same setting: to `O=C(Nc1ccccc1)Nc1ccnc(Cl)c1` belongs 38.9 µM (active).
With `COCCOCCO`, the “activity change, negative = cytotoxicity” value is -12.4% (inactive).
For `OC(c1ccc(Cl)cc1)(c1ccc(Cl)cc1)c1cccnc1`, the Potency is 54.9 µM (active).
As for `CCOP(=S)(OCC)Oc1cc(Cl)c(Br)cc1Cl`, the “activity change, negative = cytotoxicity” value is 13.3% (inactive).
For `N#Cc1cc(I)c(O)c(I)c1`, the Potency is 49 µM (active).
With `C[N+](C)(C)CCCl`, the “activity change, negative = cytotoxicity” value was 1.45% [at 78.9 µM] (inactive).
As to `CN(C)c1ccc(N(C)C)cc1`, the “activity change, negative = cytotoxicity” value was -4.6% (inactive).
Still for that read-out and setting: under `O=S1(=O)OC(c2cc(Br)c(O)c(Br)c2)(c2cc(Br)c(O)c(Br)c2)c2ccccc21` stands -16.5% (inactive); under `CC(C)(OO)c1ccccc1`, 0.589% (inactive).
On to `Clc1cc(C(Cl)(Cl)Cl)cnc1Cl`, for which the “activity change, negative = cytotoxicity” value was 2.16% (inactive).
As to `IC(I)=C(I)I`, the Potency was 12.3 µM (active).

The next experiment deals with Androgen receptor (Homo sapiens) (UniProt P10275). The experiment in a line: qHTS assay to identify small molecule antagonists of the androgen receptor (AR) signaling pathway (AID 743035; active means well fitted inhibition curve with a large enough effect in the signal ratio in the repeat runs, not every such curve was filed as active; the % refers to the signal ratio; further: potency means the concentration at half of the fitted maximal effect). The note with it: HEK293 AR-UAS-bla, R1881-stimulated, beta-lactamase FRET, 16 h; series mostly up to 58.5 µM; activity change, negative = inhibition: at the top concentration. Summed up:
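Cell line: GeneBLAzer AR-UAS-bla GripTite (HEK293). Stimulus: R1881 added after compound. Exposure: 16 h, 37C, 5% CO2. Readout: LiveBLAzer B/G FRET fluorescence after 2 h at room temperature.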
In general terms: qHTS replaces the single test concentration by a dilution series.
Take `CCCCC(O)(Cn1cncn1)c1ccc(Cl)cc1Cl` (stereo not given): the Potency was 17.4 µM (active).
On to `OC(c1ccc(Cl)cc1)(c1ccc(Cl)cc1)c1cccnc1`, for which the Potency was 34.7 µM (active).
Take `C[N+](C)(C)CCCl`: the “activity change, negative = inhibition” value is 2.59% [at 78.9 µM] (inactive).

The target is the same in another experiment. Description: qHTS assay to identify small molecule agonists of the androgen receptor (AR) signaling pathway (AID 743036; active means well fitted activation curve with a large enough effect in the signal ratio in the repeat runs, with a control signal flat, not every such curve was filed as active; the % refers to the signal ratio). Conditions: HEK293 AR-UAS-bla GripTite, beta-lactamase FRET ratio, 16 h; series mostly up to 62.4 µM; activation: at the top concentration. A digest of the protocol:
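Quantitative HTS of the Tox21 10K library in HEK293 cells bearing a stably integrated UAS-controlled beta-lactamase reporter. Compound exposure lasted 16 h at 37C. Reporter activity was detected by FRET substrate fluorescence after 2 h at room temperature.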
Turning to `CCCCC(O)(Cn1cncn1)c1ccc(Cl)cc1Cl` (stereo not given), the “activation” value is 22.8% (inactive).
Still for that read-out and setting: under `O=C(CCl)c1ccc(Cl)cc1Cl` stands 28.8% (inactive); under `OC(c1ccc(Cl)cc1)(c1ccc(Cl)cc1)c1cccnc1`, 15.1% (inactive); under `CCOP(=S)(OCC)Oc1cc(Cl)c(Br)cc1Cl`, -3.38% (inactive).
On the same count and under the same terms, to `IC(I)=C(I)I` belongs -0.182% (inactive).
